# Rows were chosen to be rich in hits. Some 6.7% of all compounds tested hit in one or more screens of this group.
# MCF10A rerep = inducers of DNA re-replication in MCF 10A breast cells; Potency, µM (top dose mostly 46.1 µM), for the others: at the top dose activity, positive = re-replication, hits mostly activators; 350,000 tested, 2.9% active; MCF 10A DNA re-replication, Hoechst nuclear intensity, 48 h; further: % of control where 0% means no effect; nearly all actives have a fitted effect of over 50% in size
# KB-V1 MDR tox = KB-V1 MDR subline cytotoxicity; KB-V1 MDR cells viability, CellTiter-Glo, 72 h; Potency, µM (series often up to 46.1 µM), hits mostly cytotoxic; 400,000 tested, 3.4% active; AID 1347076; further: on the % scale 0 is the no-effect control and ±100 the full control effect; nearly all actives have a fitted effect of over 60% in size
#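 qHTS viability screen in drug-selected KB-V1 MDR cells: 72 h compound treatment at 37 degrees C, ATP luminescence end point.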
# KB-3-1 cytotox = kills parental KB-3-1 adenocarcinoma cells; KB-3-1 viability, CellTiter-Glo ATP luminescence, 72 h; AID 1347075; Potency, µM (doses to about 46.1 µM), actives largely listed as cytotoxic; 400,000 tested, 1.4% active; further: on the % scale 0 is the no-effect control and ±100 the full control effect; nearly all actives have a fitted effect of over 60% in size
#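 Parental KB-3-1 adenocarcinoma cells in phenol-red-free DMEM with 10% FBS were pin-treated with compounds at several concentrations, incubated 72 h at 37 °C, and viability read by CellTiter-Glo luminescence; concentration-effect curves were fitted after normalization.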
# SW480 rereplic = induces DNA re-replication in SW480 colon adenocarcinoma cells; SW480 DNA re-replication, Hoechst DNA content imaging, 48 h; 340,000 tested, 1.8% active; Potency, µM (series often up to 46.1 µM), for the others: top-dose re-replication activation, most hits filed as activators; further: % of control where 0% means no effect; nearly all actives have a fitted effect of over 55% in size
#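 Cells (250 per well) received 23 nL compound or DMSO by pin tool and were kept 48 hr at 37 C, 5% CO2. Nuclei were then stained with Hoechst for 40 min and scanned for DNA content.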
# PINK1 expr mod = modulators of PINK1 expression; PINK1 immunofluorescence, high-content cytometry, 24 h; Potency, µM (highest dose often 76.6 µM), for the others: top-dose activation (PINK1 increase), most hits filed as activators; 410,000 tested, 0.2% active; active means well fitted activation curve with a large enough effect; inconclusive means small, poorly fitted or top-dose-only effect; cell line not stated here; further: % of control where 0% means no effect; nearly all actives have a fitted effect of over 65% in size
#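 PINK1 protein level read as immunofluorescence by microplate cytometer in a fixed, stained stable cell line after 24 h exposure to five compound concentrations, with CCCP as control.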
# An asterisk follows results filed as active; i = inactive; ? = inconclusive; nt = no result shown; ! = a repeat was not active; [ ] = remark or other dose. Unless noted, the call rests on the fitted dose curve; in most records, active means well fitted curve in the direction sought with a large enough effect; inconclusive means small, poorly fitted or top-dose-only effect, or another doubt; inactive means no such curve, though single readings can be large; an effect the other way counts as inactive or inconclusive. Potency means the concentration at half of the fitted maximal effect.
SMILES,MCF10A rerep,KB-V1 MDR tox,KB-3-1 cytotox,SW480 rereplic,PINK1 expr mod
Cc1cc(NC(=O)CN2CCN(S(=O)(=O)c3ccc(Cl)cc3)CC2)no1,-3.8%,16.4µM*,i,1.9%,2.9%[38.3 µM]
COc1cc(OC)c(NS(=O)(=O)c2ccc(Cl)c(C(=O)OC(C)C(=O)N3CCCC3)c2)cc1Cl (configuration not stated),?,2.31µM*,16.4µM*,-4.3%,2.7%
CC(C)N1C(=O)S/C(=C/c2ccc3c(c2)n(C)c(=O)n3C)C1=O,?,?,i,?,2.9%
CC(=O)NS(=O)(=O)c1cccnc1Nc1cccc(Cl)c1C,-2.0%,i,i,0.517µM*,0.5%
COc1cc2nc(CC(C)C)n(NC(=O)c3ccccc3)c(=O)c2cc1OC,0.8%,7.31µM*,i,-4.1%,0.9%
O=C(O)Cc1sc(N/N=C\c2ccccc2)nc1-c1ccccc1,-0.6%,i,i,-6.1%,0.7%
Cc1ccc(C)c(C(=O)COc2ccccc2[N+](=O)[O-])c1,?,i,i,?,2.8%
COc1ccccc1N1CCN(c2ncnc3c2oc2ccccc23)CC1,3.26µM*,6.51µM*,5.8µM*,20.6µM*,7.0%
Cc1cc(O)c(NC(=S)NC(=O)c2ccc(-c3ccc(Cl)cc3)o2)cc1C,16.4µM*,i,i,11.6%,1.1%
CCOc1ccc(S(=O)(=O)N2CCCC(C(=O)Nc3ccccc3)C2)cc1 (configuration not stated),20.5%,10.3µM*,i,-9.3%,10.3%
CCOc1ccc(CNC(=O)COc2cc(=O)n(C)c3ccccc23)cc1,nt,i,i,nt,1.9%
CCC(C)(C)n1nnnc1CN(Cc1ccco1)Cc1cc2cc3c(cc2[nH]c1=O)OCO3,18.4%,?,i,15.4%,5.5%
CCN1CCN(C(c2cccc(F)c2)c2c(O)cc(C)n(Cc3ccco3)c2=O)CC1 (configuration not stated),nt,i,i,nt,0.2%
Cc1nc(N2CCCC2)c2c(C(=O)Nc3cccc(Cl)c3C)c(C)oc2n1,nt,nt,nt,nt,-12.3%
Cc1cc(/C=C2\SC(=S)N(Cc3ccco3)C2=O)c(C)n1-c1ccccc1,5.8µM*,i,i,-1.6%,2.8%
CC(Sc1nn(-c2ccc(F)cc2)c(=S)s1)C(=O)c1c(N)n(C)c(=O)n(C)c1=O (configuration not stated),29.3%,6.51µM*,?,-5.7%,-0.9%
CC(=O)NC(C)(c1ccccc1)c1nc(/C=C/c2ccccc2)cs1 (configuration not stated),nt,i,i,nt,2.3%
COc1ccc(CNCc2ccco2)cc1OCc1ccccc1,2.1%,i,i,-2.2%,-2.6%[38.3 µM]
Cc1cc(C)cc(C(=O)N2CC(=O)Nc3ccc(Br)cc3C2c2ccccc2)c1 (configuration not stated),nt,14.6µM*,?,nt,11.0%
COc1ccc(/C=C/C2=NNC(=O)CC2)cc1,1.1%,0.411µM*,1.46µM*,-8.5%,-0.3%
COc1ccccc1N1CCN(C(=O)CSc2ncnc3scc(-c4ccccc4)c23)CC1,6.8%,?,?,1.1%,-0.5%
COc1ccccc1Cc1c(C(C)(C)C)nc2ccc(C)cn12,nt,?,?,nt,29.1%
COc1cc2c(cc1OC)[C@@H](Cc1ccc(OCCC#N)cc1)N(C)CC2,-12.6%,i,i,-2.8%,0.1%
COc1cc2c(cc1OC)/C(=C/c1ccc(N(C)C)cc1)C=C2,nt,?,i,nt,nt
Cc1ccc2cccc(Oc3ccc([N+](=O)[O-])cc3[N+](=O)[O-])c2n1,5.8%,?,i,-1.9%,9.5%
SMILES,MCF10A rerep,KB-V1 MDR tox,KB-3-1 cytotox,SW480 rereplic,PINK1 expr mod
c1ccc(C2[C@H]3CN(Cc4cccnc4)[C@H](c4ccccc4)C34CC2(c2cccnc2)C4)cc1 (some centres not stated),?,20.6µM*,?,-12.4%[9.22 µM],0.9%
CC(C)(C)c1ccc(C(=O)N2CCN(CCNC(=O)C(=O)NCc3ccccc3)CC2)cc1,-1.0%,7.31µM*,i,-3.1%,-0.7%
COc1cccc(CCNC(=O)c2cc(COc3c(F)cccc3F)on2)c1,-1.1%,i,i,?,0.0%
COC(=O)c1ccccc1NC(=O)CSc1nc2nc(C)cc(C)n2n1,nt,?,?,nt,-0.9%
CCOC(=O)c1cc(-c2ccc(/C=N\n3cnnc3)o2)ccc1Cl,-5.7%,i,i,-1.1%,3.2%
CCOC(=O)c1cccc(NC(=O)C2(S(=O)(=O)c3ccc(C)cc3)CC2)c1,-0.1%,18.4µM*!,i,-8.1%,1.6%
CC1=C(C(=O)N2CCOCC2)CC(CC(=O)NC2CC2)C(=O)N1CCC1=CCCCC1 (configuration not stated),nt,i,i,nt,0.5%
CCOc1ccc(C(=O)Nc2cc(S(=O)(=O)Nc3ccccc3Cl)ccc2N2CCOCC2)cc1,3.8%,6.51µM*,i,13.2%,-0.9%
Cc1sc2ncnc(OCC(=O)N3CCN(S(=O)(=O)c4ccc(Cl)cc4)CC3)c2c1C,5.7%,i,i,9.4%,-0.5%
Cc1c(NS(=O)(=O)c2cccc(C(=O)Nc3cccc(F)c3)c2)c(=O)n(-c2ccccc2)n1C,0.8%,?,i,0.3%,0.6%
Cc1ncc(CO)c(/C=N/NC(=S)Nc2ccc(C(C)C)cc2)c1O,20.4%,i,?,2.91µM*,0.0%
CCSc1nnc(NC(=O)C(NC(=O)c2ccc(Cl)cc2)C(C)C)s1 (configuration not stated),2.0%,11.6µM*,i,-2.3%,3.1%
Nc1cc(Cl)ccc1N1CCCCC1,-1.5%,i,i,-1.3%,0.9%
COc1ccc(CCn2c(Br)nc3c2c(=O)[nH]c(=O)n3C)cc1,15.9%,4.11µM*,5.17µM*,?,2.9%[38.3 µM]
COc1ccc(Nc2ncnc3onc(-c4ccc(Cl)cc4)c23)cc1Cl,nt,i,10.3µM*,nt,7.1%
C=CCOC(=O)C1=C(C)NC(SCC(=O)Nc2ccc(C)c(Cl)c2)=C(C#N)C1c1ccco1 (configuration not stated),11.2µM*,i,i,11.2µM*,8.7%
O=C(CCCN1C(=O)/C(=C/c2cccc(Br)c2)SC1=S)Nc1ccccn1,?,14.6µM*,5.8µM*,?,-2.4%
Cc1ccc(-n2ncc3c(=O)n(CC(=O)NCc4ccco4)cnc32)cc1C,?,?,23.1µM*,?,5.4%
Fc1cccc(Cl)c1CSc1ccc(-c2cccnc2)nn1,23.1µM*,i,i,12.4%,-0.9%
Cc1cccc(C(=O)Nc2ccc(C(=O)Nc3ccc(O)cc3)cc2)c1,14.6µM*,i,i,-0.7%,5.3%
O=C(c1ccc2nc[nH]c2c1)N1CCN(c2cccc(C(F)(F)F)c2)CC1,0.0%,i,i,?,0.3%
Cc1ccc(-c2csc(NC(=O)/C=C/c3cccs3)n2)cc1C,?,9.2µM*,?,9.5%,2.7%
O=C(NCCC(=O)N1CCC2(CC1)NCCc1[nH]cnc12)c1ccc(Br)cc1,11.2%,?,i,-18.1%,-0.4%
CS(=O)(=O)NNC(=O)c1cc2cc3ccccc3nc2s1,-3.3%,i,i,-5.1%,-1.5%
CCOc1cc(/C=N/N=C(N)N)ccc1OCc1ccc(Cl)cc1,18.4µM*,?,?,?,-2.4%
